For 99 molecules, Potency results are on record in PubChem BioAssay AID1345083 (National Center for Advancing Translational Sciences (NCATS), 2018).

Each structure is given as a SMILES string. About 6,200 (6.6%) of roughly 94,000 compounds were called active. Roughly 31% stayed inconclusive and do not appear here. The call rests on the fitted dose curve; in most records, active means well fitted inhibition curve with a large enough effect; inconclusive means small, poorly fitted or top-dose-only effect; inactive means flat fitted curve, though single readings scatter. What follows is part of a selection rich in actives, with near analogues and random picks from the rest. Entries that show only a call come without a potency.
Potency means the concentration at half of the fitted maximal effect.

The nature of the assay: Cytotoxic Profiling in HEK 293 Cell Line of Diverse Libraries Using Quantitative High-Throughput Screening. Further: nearly all actives have a fitted effect of over 60% in size. As to conditions: HEK 293 viability, ATP luminescence (CellTiter-Glo), 48-72 h; series mostly up to 115 µM. The procedure, abridged:
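Viability of HEK 293 cells, plated at 250 cells/well, was judged by cellular ATP after compound treatment for 48 or 72 hr. Luminescence was imaged 10 min after CellTiter-Glo addition at room temperature.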
As to `Cc1cc(C)n(CC(=O)N2CCCC3(C2)Nc2cccnc2NC3=NC2CCCC2)n1` (centres undefined), the Potency entry was “inactive”.
As for `COc1ccc(-c2nc3c(c(=O)[nH]2)CCN(C(=O)Cc2ccc(OC)c(Cl)c2)C3)cc1`, the entry is “inactive”; as for `COCCC(=O)NCC1Cn2cccc2C(=O)N1Cc1ccccc1` (centres undefined), “inactive”.
`Cc1nc(CC(=O)N[C@@H]2COCC[C@H]2Oc2ccc(C#N)cc2)c(C)s1`: the Potency result was “inactive”.
Turning to `O=C(c1ccc(Cl)cc1Cl)N1CCC(c2nnc3n2C(C(=O)N2CCN(c4ncccn4)CC2)CC3)CC1` (centres undefined), the Potency entry was “inactive”.
Under `CN1CCC(N2CC[C@H](c3nc4ccccc4s3)C2)CC1` stands 31.6 µM (active); under `Fc1ccc(CN2CCOC[C@H]2c2ncc(-c3cccnc3)[nH]2)cc1`, “inactive”.
In the case of `CCn1cc(C(=O)N2C[C@@H](COCC3CC3)[C@H](c3ccccn3)C2)cn1`, the Potency result was “inactive”.
For `FC(F)(F)c1cccc(-c2cc(C3=CCOCC3)c3cncn3c2)c1`, the Potency was 100 µM (active).
Under `CC1(C(=O)N2CCc3ccccc3C2)CCOCC1` stands “inactive”; under `Cc1ccccc1NC(=O)CN1C(=O)NC(c2ccccc2Cl)C2=C1COC2=O` (centres undefined), “inactive”.
Regarding `O=C(c1ccccc1Cl)N1CCCN(c2cc(-c3ccc(F)cc3)[nH]n2)CC1`, the Potency is 44.7 µM (active).
As for `Cc1nn(-c2ccc(C(C)C)cc2)c(C)c1[C@@H]1C=C[C@@H](NC(=S)NCC(C)C)C1`, the figure is 25.1 µM (active); as for `CN(C)c1cccc(-c2cnc(Nc3ccc(N4CCOCC4)cc3)c3c2CCO3)c1`, 22.4 µM (active).
In the case of `COc1ccc(-c2cc(C[C@H]3CNCC[C@H]3CC(=O)NCCN(C)C)no2)cc1`, the Potency entry was “inactive”.
`Cc1cnc(C2CC2)n1C1CCN(C(=O)C(C)C)CC1`: the Potency entry was “inactive”.
Consider `CC(=O)N1CCN(C(=O)C2(Cn3cccn3)CC2)CC(O)C1` (centres undefined), for which the Potency entry is “inactive”.
Turning to `O=C(C1CCN([S+](=O)([O-])c2cccc(C(F)(F)F)c2)CC1)N1CCC(N2CCCC2=O)CC1`, the Potency result was “inactive”.
Regarding `CN(Cc1ccc(OC(F)(F)F)cc1)Cc1ccc(-c2ccccc2)cc1`, the Potency result was “inactive”.
As for `CCC(=O)N1CCC(c2nc(C3CCOCC3)no2)C1` (centres undefined), the entry is “inactive”.
As for `O=C1CN(C(=O)c2ccc(-n3cccn3)cc2)CC(OCc2ccccc2)CN1Cc1cccnc1` (centres undefined), the entry is “inactive”.
Turning to `Cc1csc(CCNC(=O)C[C@H]2NC(=O)c3ccccc3NC2=O)n1`, the Potency result is “inactive”.
Under `COc1ccccc1C(=O)N1CCN(c2cc(C(F)(F)F)ncn2)CC1` stands “inactive”; under `CC(=O)Nc1ccc(S(=O)(=O)N[C@H]2CO[C@H]3[C@@H]2OC[C@@H]3n2nnnc2Oc2ccccc2)cc1`, “inactive”; under `CNC(=O)c1cc(C2CC2)nc2onc(C3CCCN3C(=O)c3ccccc3)c12` (centres undefined), “inactive”.
With `O=[S+]1([O-])NCC2(CCN(CC3CC3)CC2)Oc2ncccc21`, the Potency entry was “inactive”.
Consider `COc1ccc(CNC(=O)[C@@H]2CCC[C@@H](NCc3nccs3)CN(C)C(=O)C2)cc1`, for which the Potency entry was “inactive”.
`COC(=O)[C@@H]1C[C@@H](NC(=O)c2ccc(-c3nnn(C)n3)cc2)CN1C`: the Potency entry was “inactive”.
For the molecule `COCCOC1CCOC2(CCN(C(=O)C3(c4ccc(OC)cc4)CC3)CC2)C1` (centres undefined), the Potency result is “inactive”.
As to `Cc1ncc(C(=O)N2CCCC(c3cc(N4CCOCC4)nc(C)n3)C2)cn1` (centres undefined), the Potency entry was “inactive”.
Under `CS(=O)(=O)N1C[C@H]2CCN(C(=O)c3ccncc3F)C[C@H]21` stands “inactive”; under `Cc1ccccc1N1Cc2c(NCC(C)(C)C)ncnc2N(C)CC1=O`, “inactive”.
Under `O=C(NCCCc1ccccc1)C1CCCN1c1nccc(Nc2ccccc2F)n1` (centres undefined) stands 44.7 µM (active); under `O=C(c1ccc(Cn2cccn2)o1)N1CCn2nc(C(O)CO)cc2C1` (centres undefined), “inactive”; under `CC1CCN([C@@H]2[C@H](O)[C@H](CO)O[C@@H]2CNC(=O)Nc2ccccc2)CC1`, “inactive”.
In the case of `CSc1ccc(CNC(=O)c2noc(-c3ccc(C)cc3)n2)cc1`, the Potency entry was “inactive”.
Under `Cc1cc(C(=O)NCC2CCCN(Cc3nnc(-c4cccnc4)o3)C2)no1` (centres undefined) stands “inactive”.
For the molecule `COc1cc(C(=O)N2CCCN(S(C)(=O)=O)c3ccccc32)cc(OC)c1OC`, the Potency entry is “inactive”.
`CC(=O)N1CCc2[nH]cnc2C12CCN(C(=O)c1ccc(=O)[nH]c1)CC2`: the Potency result is “inactive”.
Under `COc1ccc2[nH]c3c(c2c1)CCNC31CCN(C(=O)Cn2ccnc2)CC1` stands “inactive”; under `Cc1ccc(S(=O)(=O)Cc2noc([C@@H]3C[C@@H](O)CN3Cc3cccs3)n2)cc1`, “inactive”; under `Cc1ccc(-c2cc(C(=O)N3CCOCC3)c3cnn(C)c3n2)c(C)c1`, “inactive”.
Turning to `COc1ccc(NC(=O)N[C@@H]2C=C[C@@H](c3c(C)nn(-c4ccc(C(C)(C)C)cc4)c3C)C2)cc1`, the Potency was 31.6 µM (active).
As for `CCOC(=O)[C@@H]1[C@@H](OC)C(=O)N(Cc2ccccc2)C12CCN(C(=O)c1ccc(F)cc1)CC2`, the entry is “inactive”.
As for `O=C(c1ccc2c(c1)[nH]c(=O)n2C1CCC(O)CC1)N1CCc2ccccc2C1` (centres undefined), the entry is “inactive”; as for `CCc1noc(-c2cccn3c(CNC(=O)c4cccc(Cl)c4)nnc23)n1`, “inactive”; as for `COc1cccc(-c2cc(C(=O)Nc3cccc(F)c3)c3cnn(C)c3n2)c1`, 44.7 µM (active).
For the molecule `O=C(Nc1ccccc1)O[C@@H]1CO[C@H]2[C@@H]1OC[C@@H]2NS(=O)(=O)c1cccc2cccnc12`, the Potency result is “inactive”.
With `COc1ccc(CCC(=O)NCC(=O)N2CCCCCCNC(=O)CC2c2ccccc2)cc1` (centres undefined), the Potency entry was “inactive”.
As for `CCOc1ccccc1CN1CCC2(CCN(C(=O)c3cccc(Cl)c3)CC2)Oc2ccccc21`, the Potency entry was “inactive”.
As for `CN1CCCN(C(=O)c2ccccc2)c2ccccc21`, the entry is “inactive”; as for `CCC(CC)C(=O)N[C@H]1C[C@@H](Cc2cc(COc3ccccc3)on2)C1(C)C`, 31.6 µM (active); as for `CC(=O)N1Cc2ccccc2CC2(CCN(Cc3cccnc3)CC2)C1`, “inactive”.
With `O=C(C1CCC1)N1CCC(Oc2cccnc2)C1` (centres undefined), the Potency entry is “inactive”.
Turning to `CN(C)C1(CC2CC2)CCN(C(=O)c2ccsc2)CC1`, the Potency result was “inactive”.
Consider `C=C(C)CCC(C)N1CCC(N2CCC(C(=O)NCc3ccccn3)CC2)CC1` (centres undefined), for which the Potency entry was “inactive”.
Under `Cc1ccc(OCCC2CCN(C(=O)CCN3C(=O)NC(C)(C)C3=O)C2)cc1` (centres undefined) stands “inactive”; under `CC(C(=O)NC1CCCCC1)[C@@H]1CC[C@@]2(C)CC[C@H](N[S+](C)(=O)[O-])[C@@H](C)[C@@H]2[C@H]1O` (some centres undefined), “inactive”.
As for `O=C(c1ccccc1F)N1CCC(c2nn(-c3ccc(F)cc3)c(=O)[nH]2)CC1`, the entry is “inactive”; as for `Cc1cccc(-c2noc([C@@H]3Cc4nc[nH]c4CN3C(=O)Nc3ccccc3)n2)c1`, “inactive”.
Under `CCN(CC)C1CCOC2(CCN(C(=O)c3ccncc3)CC2)C1` (centres undefined) stands “inactive”; under `NC(=O)[C@@H]1C[C@H](Oc2ccccc2)CN1C(=O)Cc1cccc(F)c1`, “inactive”.
Take `O=C(NCCc1ccccc1)NC1CCc2nn(CC3CC3)c(=O)n2CC1` (centres undefined): the Potency result was “inactive”.
As for `CC(C)(C)C(=O)Nc1cc(C2CC2)nn1-c1ccccc1`, the entry is “inactive”; as for `CN1CCCN(C[C@@H]2CN(C(=O)c3ccnn3C)C[C@@H]2CO)CC1`, “inactive”; as for `O=C1CC(c2ccccc2)N(C(=O)CNC(=O)c2cnccn2)CCCCCCN1` (centres undefined), “inactive”.
`CC1(c2noc(C3CCOCC3)n2)CCN(Cc2c(F)cccc2Cl)CC1`: the Potency entry is “inactive”.
As for `COc1ccc(-c2ccc(C(=O)NCc3ccccc3Cl)cc2)nn1`, the entry is “inactive”; as for `COc1c(F)cccc1CN1CCOc2cc([S+](=O)([O-])N(C)C)ccc2C1`, 79.4 µM (active); as for `O=C(NC1CCCC1)NC1CC(c2nnc(CO)n2C2CC2)C1` (centres undefined), “inactive”.
Under `CCCCN1C(=O)[C@@H]2C[C@@H](O)CN2C2(CN(CC(C)C)C2)C1=O` stands “inactive”; under `O=C(NCCCc1ccccc1)c1n[nH]c2c1CN(C(=O)C1CC1)CC2`, 11.2 µM (active).
Consider `CC1(C(=O)O)CCN(C(=O)C2CCCC2)CC1`, for which the Potency entry was “inactive”.
Regarding `COc1ccc(NC(=O)O[C@@H]2CO[C@H]3[C@@H]2OC[C@@H]3NC(=O)NC2CCCCC2)cc1`, the Potency entry is “inactive”.
As for `O=C(C1CCCN(Cc2cccc(-c3ccc(F)cc3F)c2)C1)N1CCCCC1` (centres undefined), the figure is 31.6 µM (active).
`COc1ccc(CN2C[C@H]3CN(Cc4ccc(NC(C)=O)cc4)CCN3C2=O)cc1`: the Potency was 89.1 µM (active).
For `C=CCNC(=O)c1cn2c(n1)CN(C(=O)c1ccccc1F)CC2`, the Potency result was “inactive”.
Under `COc1ccc(-c2cccc(C(=O)NC3CC3)c2)nn1` stands “inactive”; under `Cc1oc(-c2cccc(Cl)c2)nc1CN1CCCC(C(N)=O)C1` (centres undefined), “inactive”; under `CSc1ccc(CNC(=O)c2cc3c(N4CCSCC4)nc(C)cn3n2)cc1`, “inactive”.
Under `O=C(NCC1CC1)c1cn(C2CN(C(=O)NCCc3ccccc3)C2)nn1` stands “inactive”.
Turning to `CCOc1ncccc1CNC(=O)c1cc(S(N)(=O)=O)ccc1F`, the Potency was 79.4 µM (active).
With `CC(=O)c1cc(CN2CCN(c3nnc(C(F)(F)F)s3)CC2)cs1`, the Potency result was “inactive”.
As for `CC1(C)[C@H](Cc2cc(CC3CCCCC3)on2)C[C@@H]1NC1CCOCC1`, the figure is 28.2 µM (active); as for `COCCNC(=O)[C@H]1C[C@H](Oc2cccnc2)CN1C(=O)NC1CCCCC1`, “inactive”.
Under `c1ccc2c(CN3CCC[C@H]3c3nc(-c4ccnc(N5CCOCC5)c4)no3)c[nH]c2c1` stands 89.1 µM (active).
Under `COCCc1noc(Cc2c(C)nn(-c3ccccc3)c2C)n1` stands “inactive”; under `COCCNC(=O)c1ccc2nnc(-c3cccc(C(F)(F)F)c3)n2c1`, “inactive”; under `O=C(CC1Cc2ccccc2C1)N1CCN(CCO)CC(O)C1` (centres undefined), “inactive”.
With `CCN1C(=O)COC[C@@H]1C(O)c1ccc(NC(=O)Cc2ccc(OC)cc2)cc1` (some centres undefined), the Potency entry was “inactive”.
As for `COc1ccc(-c2nc(CN3CCOC(CN)C3)c(C)o2)c2ccccc12` (centres undefined), the figure is 31.6 µM (active); as for `CC(C)(C)c1coc([C@@H]2COCCN2Cc2ccc(F)cc2)n1`, “inactive”.
Under `C#CCNC(=O)C1CN(c2ccc(OC)cc2)C(=O)N1` (centres undefined) stands “inactive”; under `Cc1noc(-c2ccc(OC3CN(C(=O)C4CCOC4)C3)cc2)n1` (centres undefined), “inactive”.
Turning to `O=C(NCc1ccc(F)c(F)c1)c1ccc2nnc(-c3cccnc3)n2c1`, the Potency result was “inactive”.
Under `Cc1cccc2c(C3CCN(S(=O)(=O)c4cc(Cl)cc(Cl)c4)CC3)c[nH]c12` stands 25.1 µM (active).
As to `Cc1nn(-c2ccc(C(C)C)cc2)c(C)c1[C@@H]1C=C[C@@H](NC(=O)Nc2ccccc2)C1`, the Potency was 39.8 µM (active).
Under `CC(C)C[C@@H]1N[C@H](C(=O)NCc2ccc(F)cc2)Cc2cn(C)c3cccc1c23` stands 70.8 µM (active); under `COc1ccc(C(=O)N2CCCC(c3nc(-c4cnccn4)no3)CCNC(=O)CC2)c(OC)n1` (centres undefined), “inactive”.
